# Activity calls are given as the source filed them. No stated cut-off is given here; in the data, active means remaining activity below about 50%; inactive means the rest.
# Biological target: Phospholipase D2 (Homo sapiens) (UniProt O14939)
# Assay: PLD2 inhibitors in cells, cell-based, HEK293, single concentration (AID 602143);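 further: tested at 200 nM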
# Settings: HEK293 cellular PLD2 activity, percent of control; stronger effect = lower value
# Chain of Phospholipase D2 (Homo sapiens) (O14939 whole entry, looked up): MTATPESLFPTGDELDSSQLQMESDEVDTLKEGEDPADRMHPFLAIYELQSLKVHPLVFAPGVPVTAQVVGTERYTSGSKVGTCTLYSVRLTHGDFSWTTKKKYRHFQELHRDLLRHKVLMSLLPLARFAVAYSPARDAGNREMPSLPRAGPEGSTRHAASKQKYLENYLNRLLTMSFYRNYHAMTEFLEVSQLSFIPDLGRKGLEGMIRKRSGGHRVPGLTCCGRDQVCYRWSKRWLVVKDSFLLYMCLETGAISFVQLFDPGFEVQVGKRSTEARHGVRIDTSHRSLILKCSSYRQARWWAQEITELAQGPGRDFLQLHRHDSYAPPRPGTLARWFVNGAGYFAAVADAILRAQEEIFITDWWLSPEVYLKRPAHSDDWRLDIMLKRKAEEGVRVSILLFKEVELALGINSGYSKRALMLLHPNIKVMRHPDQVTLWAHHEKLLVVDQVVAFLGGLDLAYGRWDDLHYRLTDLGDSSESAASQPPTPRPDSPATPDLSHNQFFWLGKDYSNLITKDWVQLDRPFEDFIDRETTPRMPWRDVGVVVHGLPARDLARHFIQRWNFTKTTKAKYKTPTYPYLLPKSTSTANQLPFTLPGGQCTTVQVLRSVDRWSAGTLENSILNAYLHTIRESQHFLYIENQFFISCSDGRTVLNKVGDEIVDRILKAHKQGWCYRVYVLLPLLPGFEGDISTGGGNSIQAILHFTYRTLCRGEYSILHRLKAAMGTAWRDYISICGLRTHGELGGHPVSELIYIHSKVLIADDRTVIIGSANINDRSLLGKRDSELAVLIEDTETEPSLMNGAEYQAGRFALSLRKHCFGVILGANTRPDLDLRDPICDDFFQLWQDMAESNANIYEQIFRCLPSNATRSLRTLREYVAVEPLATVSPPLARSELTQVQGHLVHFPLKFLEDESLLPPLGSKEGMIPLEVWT
# Chain of Phospholipase D2 (Homo sapiens) (O14939 whole entry, looked up): as above
row,SMILES,remaining activity
1,CCCCS(=O)(=O)NCCN1CCC(n2c(=O)[nH]c3ccccc32)CC1,78.3% (inactive)
2,O=C(NCCN1CCC2(C=Cc3ccccc32)CC1)c1ccc2ccccc2c1,119% (inactive)
3,O=C(NCCN1CCC(n2c(=O)[nH]c3ccccc32)CC1)c1ccc(Cc2ccccc2)cc1,72.9% (inactive)
